Data from the supplement of paper PMC11732987, “Enantioselective OTUD7B fragment discovery through chemoproteomics screening and high-throughput optimisation” (Communications Chemistry, 2025).

Assays:
Assay in all cases: log2 ratio of Biotin-Ahx-Ub-VS probe labelling (fragment/DMSO); higher = less target engagement (more negative = stronger competition), active = hit call of the paper (q ≤ 0.05, log2 ratio ≤ -1)
Conditions in all cases: compound concentration: 200 uM; treatment time: 3 h
USP9X = USP9X (UniProt Q93008)
Procedure, shortened: (§1)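 HEK293T lysate (495 µg per sample, in Tris/CHAPS/IGEPAL buffer with protease inhibitors) was treated in triplicate with fragment at 200 µM or with DMSO for 3 h. It was then treated with Biotin-Ahx-Ub-VS (0.5 µM final) for 1 h. Labelled DUBs were NeutrAvidin-enriched, digested with LysC and trypsin, and run by diaPASEF LC-MS/MS. Spectronaut label-free quantities were global-median-normalised. Values are average log2 ratios fragment/DMSO by unpaired t-test, using proteins with ≥2 unique peptides.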

UniProt O00487 = target: UniProt O00487
Chain of UniProt O00487 (O00487 whole entry): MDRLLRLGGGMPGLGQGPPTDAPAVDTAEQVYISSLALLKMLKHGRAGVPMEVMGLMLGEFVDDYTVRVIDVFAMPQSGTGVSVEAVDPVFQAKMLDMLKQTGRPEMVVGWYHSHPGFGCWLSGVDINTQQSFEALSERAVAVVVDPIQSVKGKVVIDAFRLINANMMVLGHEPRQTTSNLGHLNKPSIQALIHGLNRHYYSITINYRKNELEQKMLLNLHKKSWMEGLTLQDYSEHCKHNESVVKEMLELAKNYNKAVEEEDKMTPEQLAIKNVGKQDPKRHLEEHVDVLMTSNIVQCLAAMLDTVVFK
Procedure, shortened: as §1

UniProt O00507 = target: UniProt O00507
Chain of UniProt O00507 (O00507 whole entry): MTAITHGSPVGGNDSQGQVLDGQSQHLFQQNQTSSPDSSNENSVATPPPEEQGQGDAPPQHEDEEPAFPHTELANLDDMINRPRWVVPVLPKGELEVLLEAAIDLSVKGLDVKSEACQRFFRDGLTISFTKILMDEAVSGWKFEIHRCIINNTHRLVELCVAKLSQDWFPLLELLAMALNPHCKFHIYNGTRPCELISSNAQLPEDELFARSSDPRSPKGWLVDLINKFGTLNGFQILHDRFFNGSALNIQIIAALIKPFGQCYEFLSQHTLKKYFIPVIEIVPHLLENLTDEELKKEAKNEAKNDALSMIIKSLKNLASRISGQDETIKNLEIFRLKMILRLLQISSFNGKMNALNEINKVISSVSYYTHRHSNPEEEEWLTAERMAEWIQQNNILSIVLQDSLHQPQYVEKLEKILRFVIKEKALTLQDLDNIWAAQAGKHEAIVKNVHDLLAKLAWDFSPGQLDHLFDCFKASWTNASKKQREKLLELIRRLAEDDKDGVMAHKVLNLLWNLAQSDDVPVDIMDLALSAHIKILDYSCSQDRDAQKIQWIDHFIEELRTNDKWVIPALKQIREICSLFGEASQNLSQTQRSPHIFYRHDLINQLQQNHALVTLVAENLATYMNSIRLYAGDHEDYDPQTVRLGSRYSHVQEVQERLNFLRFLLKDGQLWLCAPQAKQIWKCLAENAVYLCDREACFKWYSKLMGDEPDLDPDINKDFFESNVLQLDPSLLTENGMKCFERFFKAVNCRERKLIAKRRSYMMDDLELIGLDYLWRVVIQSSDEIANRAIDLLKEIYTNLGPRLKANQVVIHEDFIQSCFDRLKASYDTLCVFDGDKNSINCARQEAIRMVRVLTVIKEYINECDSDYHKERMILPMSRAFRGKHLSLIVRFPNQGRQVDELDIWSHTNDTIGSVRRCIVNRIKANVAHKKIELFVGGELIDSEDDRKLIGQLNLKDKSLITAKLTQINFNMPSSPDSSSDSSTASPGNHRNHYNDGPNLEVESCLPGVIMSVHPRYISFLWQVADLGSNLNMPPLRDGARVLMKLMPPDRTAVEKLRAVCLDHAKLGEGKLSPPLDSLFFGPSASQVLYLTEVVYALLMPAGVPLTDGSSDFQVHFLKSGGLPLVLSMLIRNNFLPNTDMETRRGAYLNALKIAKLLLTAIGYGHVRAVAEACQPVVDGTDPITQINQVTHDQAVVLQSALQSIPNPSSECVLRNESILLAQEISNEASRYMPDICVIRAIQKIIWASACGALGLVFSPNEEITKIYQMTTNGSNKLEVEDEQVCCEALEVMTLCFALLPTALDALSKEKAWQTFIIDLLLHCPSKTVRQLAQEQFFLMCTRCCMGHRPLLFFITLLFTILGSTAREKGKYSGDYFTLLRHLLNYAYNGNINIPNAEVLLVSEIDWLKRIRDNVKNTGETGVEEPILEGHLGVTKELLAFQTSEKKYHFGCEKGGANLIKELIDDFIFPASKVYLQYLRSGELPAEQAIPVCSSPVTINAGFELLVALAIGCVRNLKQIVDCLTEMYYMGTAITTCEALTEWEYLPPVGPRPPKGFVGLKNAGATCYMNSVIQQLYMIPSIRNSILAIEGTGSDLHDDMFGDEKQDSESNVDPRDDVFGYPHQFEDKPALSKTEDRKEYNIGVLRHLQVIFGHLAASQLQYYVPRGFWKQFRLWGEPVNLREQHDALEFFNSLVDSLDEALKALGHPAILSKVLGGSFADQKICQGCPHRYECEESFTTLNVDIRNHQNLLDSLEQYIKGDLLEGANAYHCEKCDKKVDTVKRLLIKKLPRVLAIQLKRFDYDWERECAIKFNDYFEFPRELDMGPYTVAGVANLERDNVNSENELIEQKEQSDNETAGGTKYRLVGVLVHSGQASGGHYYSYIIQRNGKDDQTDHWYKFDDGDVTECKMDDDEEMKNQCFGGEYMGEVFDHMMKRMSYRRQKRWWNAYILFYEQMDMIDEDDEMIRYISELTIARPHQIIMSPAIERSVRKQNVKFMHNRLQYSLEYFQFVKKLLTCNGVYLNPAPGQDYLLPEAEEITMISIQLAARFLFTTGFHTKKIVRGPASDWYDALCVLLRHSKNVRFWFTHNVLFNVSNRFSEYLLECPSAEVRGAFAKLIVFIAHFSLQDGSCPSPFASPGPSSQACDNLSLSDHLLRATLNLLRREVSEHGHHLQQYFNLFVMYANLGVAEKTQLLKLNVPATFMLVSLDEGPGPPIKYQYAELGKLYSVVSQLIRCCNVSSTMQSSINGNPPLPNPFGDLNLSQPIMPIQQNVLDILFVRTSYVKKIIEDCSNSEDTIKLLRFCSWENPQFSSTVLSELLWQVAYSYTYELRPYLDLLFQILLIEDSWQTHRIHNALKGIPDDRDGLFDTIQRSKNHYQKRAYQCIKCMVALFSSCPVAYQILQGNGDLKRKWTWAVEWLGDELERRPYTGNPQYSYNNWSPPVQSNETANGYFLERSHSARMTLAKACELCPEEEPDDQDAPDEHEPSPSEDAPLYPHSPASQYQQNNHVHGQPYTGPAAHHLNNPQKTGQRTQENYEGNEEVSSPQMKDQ
Procedure, shortened: as §1

UniProt P51784 = target: UniProt P51784
Chain of UniProt P51784 (P51784 whole entry): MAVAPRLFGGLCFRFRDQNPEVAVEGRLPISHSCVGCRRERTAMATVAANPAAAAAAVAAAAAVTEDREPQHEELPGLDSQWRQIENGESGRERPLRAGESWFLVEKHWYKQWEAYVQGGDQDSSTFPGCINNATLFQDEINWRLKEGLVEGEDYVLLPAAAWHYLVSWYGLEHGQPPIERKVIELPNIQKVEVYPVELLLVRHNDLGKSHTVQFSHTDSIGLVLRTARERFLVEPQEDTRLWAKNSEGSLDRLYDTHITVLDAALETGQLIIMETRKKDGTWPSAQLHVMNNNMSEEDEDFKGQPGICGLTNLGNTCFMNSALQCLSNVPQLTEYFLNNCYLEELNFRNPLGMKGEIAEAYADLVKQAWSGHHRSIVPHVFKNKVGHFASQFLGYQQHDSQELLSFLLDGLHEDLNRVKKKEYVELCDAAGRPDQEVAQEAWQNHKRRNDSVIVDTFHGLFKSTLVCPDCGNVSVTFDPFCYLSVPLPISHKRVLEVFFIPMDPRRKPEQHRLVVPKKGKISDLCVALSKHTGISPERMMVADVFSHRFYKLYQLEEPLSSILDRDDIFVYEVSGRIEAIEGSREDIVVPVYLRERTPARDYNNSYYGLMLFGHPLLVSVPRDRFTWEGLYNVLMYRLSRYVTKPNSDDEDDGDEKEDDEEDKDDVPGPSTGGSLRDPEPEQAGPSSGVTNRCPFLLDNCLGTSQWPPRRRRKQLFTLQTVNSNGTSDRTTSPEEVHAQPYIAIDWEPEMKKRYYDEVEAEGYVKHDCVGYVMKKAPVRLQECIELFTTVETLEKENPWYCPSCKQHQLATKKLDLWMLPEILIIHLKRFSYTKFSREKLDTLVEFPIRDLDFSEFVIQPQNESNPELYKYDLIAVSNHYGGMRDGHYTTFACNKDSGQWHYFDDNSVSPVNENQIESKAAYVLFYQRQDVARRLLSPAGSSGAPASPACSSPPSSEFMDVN
Procedure, shortened: as §1

UniProt Q5T2D3 = target: T1, UniProt Q5T2D3
T1 sequence (whole entry): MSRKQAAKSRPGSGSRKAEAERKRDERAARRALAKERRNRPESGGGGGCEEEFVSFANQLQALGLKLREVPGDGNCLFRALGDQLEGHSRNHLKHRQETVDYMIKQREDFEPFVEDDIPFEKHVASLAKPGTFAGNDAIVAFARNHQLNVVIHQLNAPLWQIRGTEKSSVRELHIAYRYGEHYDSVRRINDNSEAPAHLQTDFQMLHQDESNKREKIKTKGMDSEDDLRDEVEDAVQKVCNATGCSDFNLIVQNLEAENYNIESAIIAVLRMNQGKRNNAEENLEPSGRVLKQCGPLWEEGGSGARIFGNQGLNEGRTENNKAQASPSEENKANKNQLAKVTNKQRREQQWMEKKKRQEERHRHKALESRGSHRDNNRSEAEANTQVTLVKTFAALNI
Procedure, shortened: as §1

UniProt Q8TE49 = target: T2, UniProt Q8TE49
T2 sequence (whole entry): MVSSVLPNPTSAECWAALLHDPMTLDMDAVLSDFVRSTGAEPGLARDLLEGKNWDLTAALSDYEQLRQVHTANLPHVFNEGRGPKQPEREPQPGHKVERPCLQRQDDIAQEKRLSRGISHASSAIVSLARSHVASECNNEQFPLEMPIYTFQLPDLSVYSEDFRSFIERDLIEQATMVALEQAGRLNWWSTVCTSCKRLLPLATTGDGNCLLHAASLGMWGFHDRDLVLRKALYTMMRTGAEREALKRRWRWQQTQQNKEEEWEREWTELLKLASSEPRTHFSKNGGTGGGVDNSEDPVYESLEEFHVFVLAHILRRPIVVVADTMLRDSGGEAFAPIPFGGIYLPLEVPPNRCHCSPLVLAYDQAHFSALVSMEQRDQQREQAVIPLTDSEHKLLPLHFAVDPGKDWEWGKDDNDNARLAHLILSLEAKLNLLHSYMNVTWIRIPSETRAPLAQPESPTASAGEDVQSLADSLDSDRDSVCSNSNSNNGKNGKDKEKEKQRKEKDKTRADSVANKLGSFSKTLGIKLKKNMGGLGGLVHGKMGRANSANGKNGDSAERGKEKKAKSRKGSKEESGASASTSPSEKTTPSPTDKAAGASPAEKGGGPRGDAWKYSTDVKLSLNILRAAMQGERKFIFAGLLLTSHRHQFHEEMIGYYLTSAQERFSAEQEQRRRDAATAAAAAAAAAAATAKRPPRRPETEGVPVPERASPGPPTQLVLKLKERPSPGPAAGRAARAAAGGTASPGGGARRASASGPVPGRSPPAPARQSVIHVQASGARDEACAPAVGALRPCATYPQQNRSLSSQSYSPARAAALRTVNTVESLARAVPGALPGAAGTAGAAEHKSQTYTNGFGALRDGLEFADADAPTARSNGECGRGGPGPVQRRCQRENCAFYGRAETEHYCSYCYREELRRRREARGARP
Procedure, shortened: as §1

UniProt Q9P2H5 = target: T3, UniProt Q9P2H5
T3 sequence (whole entry): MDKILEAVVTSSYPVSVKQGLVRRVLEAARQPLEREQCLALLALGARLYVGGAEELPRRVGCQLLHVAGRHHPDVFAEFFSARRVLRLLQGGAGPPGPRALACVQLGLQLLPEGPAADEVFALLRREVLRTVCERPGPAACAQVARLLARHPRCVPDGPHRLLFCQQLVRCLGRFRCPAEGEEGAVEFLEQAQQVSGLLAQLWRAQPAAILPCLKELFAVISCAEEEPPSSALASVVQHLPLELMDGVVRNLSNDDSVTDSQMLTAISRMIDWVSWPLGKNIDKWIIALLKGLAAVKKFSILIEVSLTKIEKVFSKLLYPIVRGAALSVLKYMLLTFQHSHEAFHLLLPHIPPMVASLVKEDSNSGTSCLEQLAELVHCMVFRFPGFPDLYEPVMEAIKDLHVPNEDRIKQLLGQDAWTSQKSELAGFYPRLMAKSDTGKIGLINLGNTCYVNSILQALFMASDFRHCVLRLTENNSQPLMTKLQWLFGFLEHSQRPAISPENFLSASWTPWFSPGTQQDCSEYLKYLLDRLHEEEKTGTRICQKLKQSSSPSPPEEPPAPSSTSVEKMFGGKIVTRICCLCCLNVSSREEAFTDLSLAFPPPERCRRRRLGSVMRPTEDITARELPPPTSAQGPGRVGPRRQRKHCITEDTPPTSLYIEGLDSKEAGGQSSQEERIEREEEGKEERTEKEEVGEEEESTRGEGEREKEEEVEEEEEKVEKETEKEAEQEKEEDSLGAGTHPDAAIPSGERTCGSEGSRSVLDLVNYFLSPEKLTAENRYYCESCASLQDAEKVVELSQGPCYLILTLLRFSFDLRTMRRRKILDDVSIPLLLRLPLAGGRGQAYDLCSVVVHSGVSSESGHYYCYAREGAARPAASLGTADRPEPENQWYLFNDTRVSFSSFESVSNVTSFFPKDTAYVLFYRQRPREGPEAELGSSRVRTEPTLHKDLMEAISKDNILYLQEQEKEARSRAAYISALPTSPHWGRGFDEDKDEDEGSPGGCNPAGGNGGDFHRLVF
Procedure, shortened: as §1

UniProt Q9UGI0 = target: T4, UniProt Q9UGI0
T4 sequence (whole entry): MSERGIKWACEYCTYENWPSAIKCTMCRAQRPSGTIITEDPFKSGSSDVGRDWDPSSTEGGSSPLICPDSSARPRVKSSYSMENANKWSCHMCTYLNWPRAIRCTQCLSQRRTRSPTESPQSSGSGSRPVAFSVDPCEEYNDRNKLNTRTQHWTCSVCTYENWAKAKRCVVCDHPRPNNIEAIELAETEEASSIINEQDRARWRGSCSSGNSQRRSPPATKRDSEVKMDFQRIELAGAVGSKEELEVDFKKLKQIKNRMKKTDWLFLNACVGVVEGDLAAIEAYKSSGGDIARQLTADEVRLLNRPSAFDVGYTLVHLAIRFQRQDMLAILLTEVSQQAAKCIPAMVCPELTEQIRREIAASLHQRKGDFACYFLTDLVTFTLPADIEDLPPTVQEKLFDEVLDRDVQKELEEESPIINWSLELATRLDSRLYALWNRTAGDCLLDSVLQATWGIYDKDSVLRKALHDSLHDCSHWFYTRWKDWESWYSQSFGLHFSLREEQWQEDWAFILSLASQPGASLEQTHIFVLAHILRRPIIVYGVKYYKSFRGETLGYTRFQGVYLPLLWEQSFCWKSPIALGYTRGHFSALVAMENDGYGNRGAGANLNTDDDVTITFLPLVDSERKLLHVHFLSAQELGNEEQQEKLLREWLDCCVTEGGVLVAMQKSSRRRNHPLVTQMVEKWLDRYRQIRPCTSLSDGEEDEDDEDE
Procedure, shortened: as §1

YOD1 = target: T5, YOD1 (UniProt Q5VVQ6)
T5 sequence (whole entry): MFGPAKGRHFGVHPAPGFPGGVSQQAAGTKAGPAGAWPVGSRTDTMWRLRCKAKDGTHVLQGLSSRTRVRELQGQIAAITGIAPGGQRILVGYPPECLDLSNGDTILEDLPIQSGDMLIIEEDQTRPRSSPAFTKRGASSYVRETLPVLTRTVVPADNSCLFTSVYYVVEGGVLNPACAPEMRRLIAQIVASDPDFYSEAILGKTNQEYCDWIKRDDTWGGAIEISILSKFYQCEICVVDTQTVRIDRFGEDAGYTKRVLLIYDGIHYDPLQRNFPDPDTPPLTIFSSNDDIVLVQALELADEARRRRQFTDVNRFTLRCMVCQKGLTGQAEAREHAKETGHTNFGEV
Procedure, shortened: as §1

Measured: log2 ratio of Biotin-Ahx-Ub-VS probe labelling

Cl.O=C(CCl)NCCc1ncc(F)cc1F
inactive: USP9X -0.419 | UniProt O00487 -0.24 | UniProt O00507 0.000732 | UniProt P51784 -0.132 | UniProt Q5T2D3 -0.431 | UniProt Q8TE49 -0.85 | UniProt Q9P2H5 -0.675 | UniProt Q9UGI0 -0.786 | YOD1 -0.195
